Assay results from PubChem BioAssay (NCI).
The panel holds about 83,000 compounds, 20% with a hit somewhere; the sample as a whole holds those more often.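 In brief: 96-well plates, 48 h treatment, single concentration, percent growth endpoint.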 Activity calls are given as the source filed them. The calls were made as follows: active = growth percent below 10; inactive = the rest.

System: HL-60(TB) leukemia
Assay: NCI-60 one-dose screen, 48 h (100 = growth as untreated, 0 = no growth, -100 = all killed)
Conditions: 10 µM unless noted

Row | SMILES | growth
1 | COc1ccc(C(=O)N2c3ccccc3Sc3ccccc32)c(C(F)(F)F)c1 | 2.01% (active)
2 | Nc1n[nH]c(=S)n1-c1ccc(Cl)cc1 | 82.6% (inactive)
3 | O=S(=O)(Nc1ccc(Cl)c(Cl)c1)c1ccc(-c2cnc(C3CC3)o2)cc1 | 18.6% (inactive)
4 | O=C(Nc1ccncc1)C(=O)c1cn(S(=O)(=O)c2cc(Cl)cc(Cl)c2)c2ccccc12 | 58.9% (inactive)
5 | COc1c(O)cc2oc3cc(O)c(CC=C(C)C)c(O)c3c(=O)c2c1CC=C(C)C | 65.9% (inactive)
6 | COc1ccc(/C=C2\Oc3cc(OCCCCCN4CCCCC4)ccc3C2=O)cc1OC | 97.8% (inactive)
7 | CCCCCCCCOC(=O)CC[C@@H](C)[C@H]1CC[C@H]2[C@@H]3[C@H](OC(=O)CCN)C[C@@H]4C[C@H](OC(=O)CCN)CC[C@]4(C)[C@H]3C[C@H](OC(=O)CCN)[C@]12C | 43.7% (inactive)
8 | O=C(CCCCC[P+](c1ccccc1)(c1ccccc1)c1ccccc1)NC(COC(=O)C(Cl)Cl)(COC(=O)C(Cl)Cl)COC(=O)C(Cl)Cl | 95.5% (inactive)
9 | CCN(CC)c1cc(N)c(Cc2c(N)cc(N(CC)CC)cc2Cl)c(Cl)c1 | -8.28% (active)
10 | S=C(Cc1ccc2c(c1)CCCC2)N1CCOCC1 | 85% (inactive)
11 | COc1ccc(/C=N/C2=C(C#N)C(c3ccc(OC)cc3)c3ccc4ccccc4c3O2)cc1 (stereo not drawn) | 63.4% (inactive)
12 | NC(=O)NC1(C(=O)O)CCCC1 | 97.1% (inactive)
13 | COc1ccc2c(c1)c(-c1nc(-c3c[nH]c4ncccc34)cs1)cn2CCNC(=O)OC(C)(C)C | 69.2% (inactive)
